PubChem BioAssay (NCATS)
Values without a mark were called inactive. Results filed as inconclusive are left out. Where a call stands in place of a potency, no number is given. The source made the active and inactive calls. Unless noted, calls come from the whole dose curve; as a rule, active = well fitted curve in the direction sought with a large enough effect; inconclusive = small, poorly fitted or top-dose-only effect, or another doubt; inactive = no such curve, though single readings can be large; an effect the other way counts as inactive or inconclusive.

Legend:
[1] = qHTS for small molecule inhibitors of Yes1 kinase: Counter Assay (AID 686950);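 note: no kinase present so only ADP-Glo detection of a fixed ADP amount is tested; luminescence from ADP-Glo reporting ADP in a fixed ATP and ADP mixture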
How it was run: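 Luminescence read-out from ADP-Glo quantifies a fixed ADP amount (0.02 mM ADP with 0.08 mM ATP) after 60 min at room temperature; signal is normalized between DMSO wells with ATP/ADP and with 0.1 mM ATP alone.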

[2] = qHTS Assay for Identifying Gametocytocidal Compounds (AID 743244); note: potency is the fitted concentration of half-maximal effect; conditions: P. falciparum 3D7 stage III-V gametocytes, alamarBlue, 72 h
How it was run: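 Late gametocytes (III–V), P. falciparum 3D7; 72 h drug, then 24 h alamarBlue; resazurin reduction read by fluorescence.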

[3] = system: CP203; test: qHTS profiling for inhibitors of Plasmodium falciparum proliferation (AID 504749); note: nearly all actives have a fitted effect of over 60% in size; conditions: P. falciparum in erythrocytes, SYBR Green DNA, 72 h; series mostly up to 28.7 µM
How it was run: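 Infected RBCs, 0.3% parasitemia/2.5% Hct final; cpd 72 h, 37 C, 5% CO2; lysis buffer with saponin/triton/SYBR Green I, o/n RT dark; FI 485/535; norm. to artemisinin (0.29 uM) and DMSO.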

[4] = qHTS Assay for Identification of Small Molecule Agonists for Hypoxia Response Element Signaling Pathway (AID 914; active = well fitted activation curve with a large enough effect in the signal ratio, with a control signal flat, not every such curve was filed as active; the % refers to the signal ratio); conditions: ME-180 (cervical carcinoma) HRE-bla reporter, beta-lactamase ratio, CoCl2, 17 h; activation: stronger effect = higher value
How it was run: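 Cells were plated overnight, pin-dosed with compound in a titration series, co-stimulated with EC50 CoCl2 and incubated 17 hours at 37 degrees Celsius. CCF4 substrate was then loaded, and AC50 values came from the 460nm/530nm ratio.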

[5] = biological target: Pyruvate kinase PKM (Homo sapiens) (UniProt P14618); test: qHTS Assay for Inhibitors of Human Muscle Pyruvate Kinase (AID 958); conditions: purified human PKM enzyme activity
How it was run: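 Enzyme was run at intermediate activity so both inhibitors and activators could be detected. ATP formed from ADP and PEP by 0.1 nM human PKM2 during a 1 h room-temperature incubation was quantified by coupled luciferase luminescence.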

[6] = biological target: Pyruvate kinase (Leishmania mexicana) (UniProt Q27686); test: qHTS Validation Assay for Activators of Leishmania Mexicana Pyruvate Kinase (AID 959)
How it was run: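 The enzyme is a highly purified E451W mutant of LmPYK used at 0.2 nM. It converts 0.5 mM PEP and 0.1 mM ADP over 1 h at room temperature; product ATP is quantified by luciferase luminescence relative to DMSO controls.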

[7] = biological target: DNA dC->dU-editing enzyme APOBEC-3G (Homo sapiens) (UniProt Q9HC16); test: qHTS for inhibitors of Vif-A3G interactions: Validation (AID 588379)
How it was run: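 HeLa cells stably expressing Vif and A3G-eYFP, 700 cells/well, incubated overnight at 37 deg C, then exposed to compound overnight at 37 deg C. Inhibition of Vif-mediated degradation read as increased yellow fluorescence (Ex 488/Em 500-530) by laser-scanning cytometry.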

[8] = Primary qHTS for small molecule stabilizers of the endoplasmic reticulum resident proteome: Secreted ER Calcium Modulated Protein (SERCaMP) assay (AID 1508630)
How it was run: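 GLuc-SERCaMP-expressing SH-SY5Y cells, pretreated 16 h with compound, are challenged with thapsigargin to empty ER calcium stores; after 4 h, coelenterazine is added directly to the medium and luminescence is imaged.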

[9] = Confirmation and Secondary Assay for Modulators of Hemoglobin Beta Chain Splicing at IVS2 705 locus (AID 930);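 note: HeLa cells stably expressing the EGFP-705 splicing reporter; GFP fluorescence per well restored by corrected splicing of the IVS2-705 intron in EGFP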
How it was run: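 Splice-correction reporter: EGFP cDNA split by beta-globin intron 2 bearing the 705 mutation, stably in HeLa. Compound incubation 2 days, 37C; fluorescent objects 5-250 µm summed per well.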

[10] = qHTS Assay for Identification of Small Molecule Antagonists for NFkB Signaling Pathway (AID 895; active = well fitted inhibition curve with a large enough effect in the signal ratio, with a control signal flat, not every such curve was filed as active; the % refers to the signal ratio)
How it was run: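 Beta-lactamase reporter read-out (460 and 530 nm emission ratio, 405 nm excitation, 2 hrs substrate loading RT) after 5 hr stimulation with 10 pM TNF alpha in compound-treated NFkB-bla ME-180 cells in low-serum medium.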

[11] = biological target: D(1A) dopamine receptor (Homo sapiens) (UniProt P21728); test: HTS Assay for Allosteric Agonists of the Human D1 Dopamine Receptor: Primary Screen for Potentiators (AID 488982)
How it was run: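 Calcium flux in an inducible, force-coupled HEK293 Trex D1 line (overnight at 30 C): agonist mode is the 180 s kinetic read after compound; potentiator mode is the following 180 s read after dopamine at EC20.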

[12] = Cytotoxicity counterscreen for NFkB agonists and antagonists (AID 624476);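 note: cells exposed to compound for 48 hours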
[13] = qHTS Assay for Identification of Small Molecule Agonists for NFkB Signaling Pathway. (AID 624478)
How it was run: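 NFkB-bla ME-180 cells carry a beta-lactamase reporter. They received compound plus TNF alpha at 10 pM final (its EC50) for 5 h at 37 C. Reporter activity was read as 460/530 nm emission ratio after 2 h LiveBLAzer substrate loading.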

[14] = qHTS Assay for Identification of Small Molecule Antagonists for NFkB Signaling Pathway. (AID 624479; calls by dose curve;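 note: pathway stimulated with TNF alpha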)
[15] = biological target: Cytochrome P450 2C9 (Homo sapiens) (UniProt P11712); test: qHTS Assay for Inhibitors and Substrates of Cytochrome P450 2C9 (AID 883); note: potency is the fitted concentration of half-maximal effect; nearly all actives have a fitted effect of over 60% in size
How it was run: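 Inhibition of CYP2C9 is scored as loss of luminescence, with 57uM sulphaphenazole defining 100% inhibition. Substrate Luciferin-H is used at 100uM, equal to its KM; enzyme at 10nM in 25mM KPO4, 60 min at 37C with NADPH regeneration.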

Chain of DNA dC->dU-editing enzyme APOBEC-3G (Homo sapiens) (Q9HC16 whole entry, looked up): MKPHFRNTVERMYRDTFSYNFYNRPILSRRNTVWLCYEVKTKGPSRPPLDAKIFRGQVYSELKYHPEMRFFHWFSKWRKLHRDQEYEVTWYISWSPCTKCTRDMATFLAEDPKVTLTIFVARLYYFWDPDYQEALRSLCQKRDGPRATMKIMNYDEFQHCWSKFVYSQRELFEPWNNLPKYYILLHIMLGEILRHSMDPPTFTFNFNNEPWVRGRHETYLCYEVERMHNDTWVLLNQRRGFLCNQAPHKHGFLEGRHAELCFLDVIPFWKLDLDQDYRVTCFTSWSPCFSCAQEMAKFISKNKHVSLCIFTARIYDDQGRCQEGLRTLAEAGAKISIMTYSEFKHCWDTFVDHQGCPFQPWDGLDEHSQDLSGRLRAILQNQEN
Chain of D(1A) dopamine receptor (Homo sapiens) (P21728 whole entry, looked up): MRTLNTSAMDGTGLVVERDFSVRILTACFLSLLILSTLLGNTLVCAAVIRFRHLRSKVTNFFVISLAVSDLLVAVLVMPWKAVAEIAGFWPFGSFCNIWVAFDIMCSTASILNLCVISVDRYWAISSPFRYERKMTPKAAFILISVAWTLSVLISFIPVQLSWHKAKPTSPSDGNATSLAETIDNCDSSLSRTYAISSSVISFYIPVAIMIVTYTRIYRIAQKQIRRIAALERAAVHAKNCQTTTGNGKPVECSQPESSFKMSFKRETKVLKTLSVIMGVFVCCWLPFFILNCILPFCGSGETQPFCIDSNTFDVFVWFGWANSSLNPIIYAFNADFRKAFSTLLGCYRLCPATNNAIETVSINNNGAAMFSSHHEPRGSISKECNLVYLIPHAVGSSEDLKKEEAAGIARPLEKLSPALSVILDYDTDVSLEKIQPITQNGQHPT
Chain of Pyruvate kinase (Leishmania mexicana) (Q27686 2-499 E452W): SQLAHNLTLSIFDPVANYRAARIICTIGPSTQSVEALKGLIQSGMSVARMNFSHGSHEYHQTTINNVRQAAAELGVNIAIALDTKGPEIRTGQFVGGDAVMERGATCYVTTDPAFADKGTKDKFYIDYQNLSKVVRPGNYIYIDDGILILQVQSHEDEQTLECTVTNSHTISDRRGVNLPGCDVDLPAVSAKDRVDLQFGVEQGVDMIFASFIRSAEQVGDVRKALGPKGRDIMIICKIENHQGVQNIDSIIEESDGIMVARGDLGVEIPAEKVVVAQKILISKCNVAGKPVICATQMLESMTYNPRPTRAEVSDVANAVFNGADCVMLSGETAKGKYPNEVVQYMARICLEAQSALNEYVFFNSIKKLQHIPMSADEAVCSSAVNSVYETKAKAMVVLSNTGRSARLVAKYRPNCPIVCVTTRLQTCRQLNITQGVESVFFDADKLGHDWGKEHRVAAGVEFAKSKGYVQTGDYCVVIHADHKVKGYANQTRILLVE
Chain of Pyruvate kinase PKM (Homo sapiens) (P14618 whole entry, looked up): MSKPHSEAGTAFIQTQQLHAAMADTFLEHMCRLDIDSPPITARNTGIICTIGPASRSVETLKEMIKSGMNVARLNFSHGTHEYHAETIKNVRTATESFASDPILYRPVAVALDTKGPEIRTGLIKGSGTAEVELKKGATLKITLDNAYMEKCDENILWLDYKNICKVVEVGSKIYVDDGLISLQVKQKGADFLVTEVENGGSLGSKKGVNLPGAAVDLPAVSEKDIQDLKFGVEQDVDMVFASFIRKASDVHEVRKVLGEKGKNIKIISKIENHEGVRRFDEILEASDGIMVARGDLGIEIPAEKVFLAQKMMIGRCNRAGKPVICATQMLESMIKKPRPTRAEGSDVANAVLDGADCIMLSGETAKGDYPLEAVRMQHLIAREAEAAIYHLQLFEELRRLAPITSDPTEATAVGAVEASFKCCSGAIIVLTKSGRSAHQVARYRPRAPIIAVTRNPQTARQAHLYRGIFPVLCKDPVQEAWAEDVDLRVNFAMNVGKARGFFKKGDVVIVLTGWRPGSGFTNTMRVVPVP
Chain of Cytochrome P450 2C9 (Homo sapiens) (P11712 whole entry, looked up): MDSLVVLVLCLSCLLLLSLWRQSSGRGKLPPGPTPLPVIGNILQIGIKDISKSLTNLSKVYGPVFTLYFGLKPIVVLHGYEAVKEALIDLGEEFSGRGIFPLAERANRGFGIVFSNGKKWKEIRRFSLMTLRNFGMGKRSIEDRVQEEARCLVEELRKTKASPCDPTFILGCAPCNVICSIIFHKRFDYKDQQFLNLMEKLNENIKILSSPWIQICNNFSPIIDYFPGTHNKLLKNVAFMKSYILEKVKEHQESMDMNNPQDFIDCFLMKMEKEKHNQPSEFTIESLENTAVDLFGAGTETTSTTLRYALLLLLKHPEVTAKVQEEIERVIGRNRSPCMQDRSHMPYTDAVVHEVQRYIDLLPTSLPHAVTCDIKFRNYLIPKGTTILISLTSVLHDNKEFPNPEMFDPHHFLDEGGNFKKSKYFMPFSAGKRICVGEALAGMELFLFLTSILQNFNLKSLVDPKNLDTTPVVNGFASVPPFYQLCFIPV

Question: With COC(=O)[C@]12CCC(C)(C)C[C@H]1[C@H]1C(=O)C=C3[C@@]4(C)C=C(C#N)C(=O)C(C)(C)[C@@H]4CC[C@@]3(C)[C@]1(C)CC2 as the molecule, how does the outcome [1] read?
Answer: Its outcome is “inactive”.

Question: And the Potency [2]?
Answer: Its Potency is 5.01 µM (active).

Question: Which Potency [3] does the source give for CC(C)(O)C1C2OC(=O)C1[C@]1(O)C[C@H]3O[C@]34C(=O)O[C@H]2[C@]14C (stereo not given in full) (tested in a mixture with another compound) here?
Answer: Its Potency is “inactive”.

Question: For NNCc1cccc(O)c1, which activation [4] is on record?
Answer: The activation was 15.1%.

Question: And the Potency [5]?
Answer: The Potency was 15.8 µM (active).

Question: What about the outcome [6] of the same molecule?
Answer: The outcome was “inactive”.

Question: With CC[C@@H](CO)NC(=O)[C@H]1C=C2c3cccc4c3c(cn4C)C[C@H]2N(C)C1 as the molecule, how does the outcome [7] read?
Answer: Its outcome is “inactive”.

Question: And the outcome [8]?
Answer: Its outcome is “inactive”.

Question: With CCC1/C=C/C=CCC(C)C(O)[C@@](C)(O)C(=O)C(C)C(O)C(C)C(=O)C(C)C(O)C(C)C=CC(=O)O[C@H]2C(C)C(CC1)O[C@]1(CCC(C)C(CC(C)O)O1)C2C (stereo not given in full) as the molecule, how does the Potency [9] read?
Answer: Its Potency is “inactive”.

Question: Which Potency [10] does the source give for CCCN(CCC)C(=O)Cc1c(-c2ccc(Cl)cc2)nc2c(Cl)cc(Cl)cn12 here?
Answer: The Potency was “inactive”.

Question: Which outcome [11] does the source give for CC12CCC3C(CCC4=C(O)C(=O)CCC43C)C1CCC2=O (stereo not given) here?
Answer: Its outcome is “inactive”.

Question: And the outcome [12]?
Answer: Its outcome is “inactive”.

Question: And the outcome [13]?
Answer: Its outcome is “inactive”.

Question: And the outcome [14]?
Answer: The outcome was “inactive”.

Question: For COc1cc(C=C(C#N)C#N)cc(O)c1O, which Potency [15] is on record?
Answer: Its Potency is 2.51 µM (active).
